# Most compounds without a hit are left out; they make up all but 5.3% or so of the library.
# ALR H2O2 inh: inhibitors of human ALR sulfhydryl oxidase, primary screen, biochemical, H2O2 detection, HRP-luminol luminescence, single point | purified ALR, DTT oxidation | FAD-linked sulfhydryl oxidase ALR (Homo sapiens), P55789 | inhibition, % (concentration not given with the values) | hit rate 3.8% among 290,000;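 active = mean replicate inhibition above about 79%, with every replicate also reaching it, limit read from the data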
# Target sequence (P55789 whole entry, looked up): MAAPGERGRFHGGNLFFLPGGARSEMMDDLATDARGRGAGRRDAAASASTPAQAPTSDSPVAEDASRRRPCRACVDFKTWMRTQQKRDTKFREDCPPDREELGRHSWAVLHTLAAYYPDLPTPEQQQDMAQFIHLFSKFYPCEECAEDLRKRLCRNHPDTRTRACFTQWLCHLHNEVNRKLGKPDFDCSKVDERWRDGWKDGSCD
# HIF act: HIF pathway transcriptional activators, primary screen, cell-based, U2OS HRE-luciferase, luminescence. AID 1910, 2009. hit rate 0.32% among 300,000. activation, % at 7.5 µM (by protocol). U2OS HRE-luciferase reporter; normalized: DMSO 0%, desferrioxamine 100%;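 active = mean activation of at least 10% of the iron chelator positive control signal, with at least half of replicates also reaching 10%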
# SUMO Mot1 rescue: yeast Mot1-301 growth rescue at high temperature, primary screen, SUMOylation pathway inhibitor project, S. cerevisiae, ATP luminescence, 38.5C. S. cerevisiae Mot1-301 growth rescue; percent above DMSO median, 100 means doubled. growth rescue, % at 18.8 µM. hit rate 1% among 320,000. AID 2716, 2010;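 active = every valid replicate shows activation above 250% relative to neutral control wells; inactive = the rest, any valid replicate at or below 250%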;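 also: OY570 slx delta 5 strain wells were the positive control but not used for scaling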
# PfM18AAP inh: PfM18AAP inhibitors, malaria aminopeptidase, primary screen, biochemical, QFRET, recombinant enzyme; hit rate 1.2% among 290,000; M18 aspartyl aminopeptidase (Plasmodium falciparum 3D7); H-Glu-NHMec fluorogenic cleavage; AID 1822, 2009; inhibition, % at 7.35 µM;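 active = inhibition above the campaign mean inhibition over all tested compounds plus 3 SD, cut at about 28% in these data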;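 also: 0% = plate median of test compound wells and 100% = 2 mM ZnCl2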
# * marks the source's active call; other numbers are inactive results; ? = inconclusive; . = not tested or not shown.
SMILES,ALR H2O2 inh,HIF act,SUMO Mot1 rescue,PfM18AAP inh
CC(CN(C)C)CN1c2ccccc2Sc2ccccc21 (configuration not stated),99*,.,-3,.
CCc1ccc(OCC(O)CN2CCN(c3ccc(OC)cc3)CC2)cc1 (configuration not stated),94*,1,-12,11
O=C(NO)c1ccc(OC(F)F)cc1,99*,8,45,10
COc1ccccc1N1CCN(Cc2ccc(OC)c(OC)c2OC)CC1,16,1,17,-1
CCOC(=O)C1CCCN(C(=O)c2ccc3nc(-c4ccccc4)c(-c4ccccc4)nc3c2)C1 (configuration not stated),-10,17*,17,-3
CCN(CC)C(=O)CSC(Nc1ccc(F)cc1)=C(C#N)C#N,99*,0,-11,13
CCN(CC)CCn1c2c(c(SCC(=O)Nc3nc(C)cs3)nc1=O)CCC2,99*,0,-1,.
CCc1cc(C(=O)N/N=C/c2ccc(O)cc2O)c2ccccc2n1,83*,29*,9,22
O=C(NNc1nc2ccc(F)cc2s1)c1cccc(F)c1,98*,2,0,22
S=C(c1ccc(Br)cc1)N1CCCC1,-4,2,1,-10
COc1ccccc1NC(=O)/C(=C\c1cccnc1)NC(=O)c1ccccc1,12,0,-8,-1
CN(c1cccc2cccnc12)S(=O)(=O)c1ccccc1,2,-21,-12,0
Cc1nnc(SCc2ccc([N+](=O)[O-])cc2)[nH]c1=O,15,0,1,1
COc1ccc(CNC(=O)Cn2nc(Cc3cccnc3)c3ccccc3c2=O)cc1,-12,-1,439*,-5
CCN1CCN(c2ccc(N=Cc3ccc(O)cc3O)cc2)CC1,99*,1,.,-4
c1ccc(COc2ccc(OCCn3cncn3)cc2)cc1,-7,3,252*,1
O=C(COC(=O)c1ccc2ccccc2c1O)NCC(F)(F)F,-25,0,25,-2
O=C(OCC(=O)c1ccc[nH]1)c1ccccc1,-7,1,114,-17
CC(=O)Nc1ccc(N2C(=O)CSC2c2ccc([N+](=O)[O-])cc2)cc1 (configuration not stated),?,0,-17,0
Cc1csc(SCC(=O)Nc2ccc(Cl)cn2)n1,92*,0,182,6
COc1ccccc1OCCNC(=O)c1cccc(S(=O)(=O)NCc2ccccc2)c1,-7,.,11,.
COc1ccc(Cl)cc1NC(=O)C1Cc2ccccc2CN1S(C)(=O)=O (configuration not stated),1,-1,1,28*
CCOC(=O)N1CCN(c2ccccc2O)CC1,99*,0,4,26
CCS(=O)CCSc1nc2ccccc2s1 (configuration not stated),99*,-1,-3,8
CN1C(=O)/C(=C/c2cn(CC(=O)NCc3ccco3)c3ccccc23)NC1=S,97*,4,-11,12
SMILES,ALR H2O2 inh,HIF act,SUMO Mot1 rescue,PfM18AAP inh
CCc1c(C(=O)NCc2cnn(C)c2)csc1C,98*,0,-7,-8
CN(Cc1ccccc1)C(=O)CN1CCN(C(c2ccccc2)c2ccccc2)CC1,-4,1,74,-8
Cc1ccc(NC(=O)C2CCCN(C(=O)NCc3ccccc3)C2)c(C)c1 (configuration not stated),13,0,-5,4
CCCCS/C(N)=N/N=C/c1cc(C)ccc1O,1,3,22,29*
COc1ccc(C(=O)/C=C/c2cccc(OCc3ccccc3)c2)cc1CSCC(=O)O,57,0,-16,4
CCC(C)Nc1nc2c(c(=O)[nH]c(=O)n2C)n1CCCc1ccccc1 (configuration not stated),82*,0,-4,4
CC(OC(=O)c1cc(-c2cccnc2)nc2ccccc12)C(=O)Nc1ccc2ccccc2c1 (configuration not stated),-5,-1,11,1
C/C(=N\Nc1ccc(C(=O)O)cc1)c1ccc2c(c1)Nc1ccccc1S2,100*,1,-24,28
COc1cc(/C=N/Nc2ccccc2)ccc1O,99*,0,30,19
CCn1c(SCC(=O)Nc2nncs2)nnc1-c1ccco1,.,34*,18,21
CCn1nc(NS(=O)(=O)c2ccccc2)c2cc3ccc(C)cc3nc21,4,0,-6,6
O=C(NCc1ccco1)c1cc2sccc2n1Cc1ccccc1,93*,1,-12,12
CCn1c(=O)c2cc(C(=O)NCCOC)sc2c2ccccc21,0,2,1,5

# Source: PubChem (several laboratories)
